Here are results for 20 molecules from PubChem BioAssay (EPA / NIEHS).

A short description of assay [1]: ATG_XTT_Cytotoxicity: Cytotoxicity Assessment in the Attagene TRANS-FACTORIAL HepG2 Assay (AID 2283584). A digest of the protocol: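 HepG2 cells transiently transfected with GAL4-UAS multiple reporter units, dosed 24 h; cytotoxicity read by XTT as loss of signal versus DMSO baseline.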
Assay [2] is described as follows: TOX21_p53_BLA_p2_viability: Viability Assessment in the Tox21 HCT-116 p53 Agonism Beta-lactamase Assay, Phase 2 (AID 2283591).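 Also: actives lower the ATP signal meaning cytotoxicity.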 The gist of the method:
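Cytotoxicity readout: CellTiter-Glo ATP luminescence, 30 min at room temperature, after the beta-lactamase read. Cells were HCT116 exposed 16 h at 37C to compounds pin-transferred at 217-fold dilution from DMSO stocks.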

Assay [3] addresses Cellular tumor antigen p53 (Homo sapiens) (UniProt P04637). As to the kind of experiment: TOX21_p53_BLA_p2_ratio: Tox21 HCT-116 p53 Agonism Beta-lactamase Assay, Ratio, Phase 2 (AID 2283592). The gist of the method:
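First, HCT116 reporter cells settle for 5 h at 37C. Next, DMSO compound solutions are pinned in (217-fold dilution) and left 16 h. Finally, CCF4-AM substrate is loaded 2 h at room temperature and the 460/530 nm ratio read.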

The nature of assay [4]: TOX21_p53_BLA_p3_viability: Viability Assessment in the Tox21 HCT-116 p53 Agonism Beta-lactamase Assay, Phase 3 (AID 2283593).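 Also: cells exposed to compound for 16 h before reading.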 The gist of the method:
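Cellular ATP was quantified by CellTiter-Glo luminescence, read after 30 min at room temperature. Beforehand, HCT116 cells (4000/well) received compound 5 h post-seeding, 217-fold diluted from DMSO, then incubated 16 h at 37C.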

Assay [5] deals with Cellular tumor antigen p53 (Homo sapiens) (UniProt P04637). As to the kind of experiment: TOX21_p53_BLA_p3_ratio: Tox21 HCT-116 p53 Agonism Beta-lactamase Assay, Ratio, Phase 3 (AID 2283596). The gist of the method: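 Cells were seeded at 4000/well, rested 5 h at 37C, then dosed with DMSO compound solutions (217-fold dilution) for 16 h. CCF4-AM substrate was loaded for 2 h at room temperature, and the 460/530 nm emission ratio was fitted for gain of signal versus DMSO.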

A short description of assay [6]: TOX21_p53_BLA_p4_viability: Viability Assessment in the Tox21 HCT-116 p53 Agonism Beta-lactamase Assay, Phase 4 (AID 2283597).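 Also: hits lower the luminescence signal meaning cytotoxicity.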 The gist of the method:
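4000 HCT116 cells per well; 5 h attachment; compounds from DMSO, 217-fold dilution; 16 h at 37C. Then CCF4-AM, 2 h RT, followed by CellTiter-Glo, 30 min RT, luminescence. Decrease = cytotoxicity.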

The target in assay [7] is Cellular tumor antigen p53 (Homo sapiens) (UniProt P04637). As to the kind of experiment: TOX21_p53_BLA_p5_ratio: Tox21 HCT-116 p53 Agonism Beta-lactamase Assay, Ratio, Phase 5 (AID 2283599). A digest of the protocol:
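Beta-lactamase reporter ratio (blue 460 nm over green 530 nm, 405 nm excitation) after 2 h CCF4-AM loading, in HCT-116 cells exposed 16 h at 37 C to compounds pinned at 217-fold dilution. Increases relative to DMSO baseline scored.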

A short description of assay [8]: TOX21_p53_BLA_p5_viability: Viability Assessment in the Tox21 HCT-116 p53 Agonism Beta-lactamase Assay, Phase 5 (AID 2283600). The gist of the method: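 Decreased CellTiter-Glo luminescence denotes lost viability. Exposure: 16 h at 37C, 5% CO2, with compounds from DMSO stocks diluted 217-fold in wells of 4000 cells.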
Assay [9] concerns the target Cellular tumor antigen p53 (Homo sapiens) (UniProt P04637). Nature of the assay: TOX21_p53_BLA_p4_ratio: Tox21 HCT-116 p53 Agonism Beta-lactamase Assay, Ratio, Phase 4 (AID 2283601). A digest of the protocol:
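Signal is the blue/green (460nm/530nm) ratio of cleaved versus uncleaved CCF4-AM substrate, read after 2 h substrate loading. Cells were HCT116 carrying the p53-responsive beta-lactamase reporter, dosed 16 h at 37C, 5% CO2; CellTiter-Glo measured in parallel.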

“And” between values parts separate entries of the source, which are not always exact repeats. Identical values can stand only once. Results filed as inconclusive are left out. A structure can be active in one record and inactive in another. The source made the active and inactive calls. The calls were made as follows: active = hit-call score of the fitted dose curve at least 0.9, where 1 is the maximum; inconclusive = response in the unintended direction; inactive = score below 0.9.

Sequence of Cellular tumor antigen p53 (Homo sapiens) (P04637 whole entry, looked up): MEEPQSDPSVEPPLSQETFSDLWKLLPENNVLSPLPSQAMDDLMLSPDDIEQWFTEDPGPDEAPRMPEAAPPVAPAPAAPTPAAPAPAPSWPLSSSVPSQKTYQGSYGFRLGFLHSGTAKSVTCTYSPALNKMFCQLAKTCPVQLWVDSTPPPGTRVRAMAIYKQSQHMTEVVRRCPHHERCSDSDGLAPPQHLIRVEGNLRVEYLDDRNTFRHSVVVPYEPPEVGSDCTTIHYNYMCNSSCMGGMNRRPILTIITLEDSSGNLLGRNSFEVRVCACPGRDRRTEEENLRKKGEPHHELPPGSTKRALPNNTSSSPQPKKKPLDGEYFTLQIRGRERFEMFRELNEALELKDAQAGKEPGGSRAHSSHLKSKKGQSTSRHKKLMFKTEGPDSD

Consider `C=C(CC(=O)O)C(=O)O`, for which the call in [1], in assay [2], in assay [3], in assay [4], in assay [5] and in assay [6] was inactive. Besides, the outcome in [7], in [8] and in [9] was inactive.
For the molecule `CCCCCCCCc1ccc(S(=O)(=O)O)cc1`, the molecule was classed as inactive in [1], in assay [2], in [3], in assay [4], in assay [5] and in assay [7]. Further, in [9], the result was inactive. The AC50 in assay [6] was 33.7 µM (active).
`C=C(C#N)C(=O)OCC`: the molecule was called inactive in assay [1], in assay [2], in assay [3], in assay [4], in [5] and in assay [6]. For the same molecule, the outcome in [7], in assay [8] and in [9] was inactive.
As for `Brc1ccc(Br)c(Br)c1`, the molecule was called inactive in assay [1], in assay [2], in assay [3], in [4], in [5] and in assay [6]. The result in assay [7], in assay [8] and in [9] was inactive.
Take `CC1CC(O)CC(C)(C)C1` (centres undefined): the call in assay [1], in [2], in assay [3], in assay [4], in assay [5] and in [6] was inactive. The outcome in [7], in [8] and in assay [9] was inactive.
As for `Oc1c(Cl)cc(Cl)c(Cl)c1Cc1c(O)c(Cl)cc(Cl)c1Cl`, the call in assay [1], in [2] and in assay [4] was inactive. In addition, the concentration at half-maximal activity (AC50) is 9.14 µM (active) and 38.7 µM (active) in assay [2]; 10.3 µM (active) and 583 nM (active) and 984 nM (active) in [3]; 39.9 µM (active) and 568 nM (active) in [4]; 19.5 µM (active) and 446 nM (active) and 1.07 µM (active) in [5]; 36.9 µM (active) and 49.3 µM (active) and 1.62 µM (active) in [6]; 13.8 µM (active) and 26.4 µM (active) and 18.6 µM (active) in assay [7]. For the same molecule, the AC50 in [9] is 42.2 µM (active) and 43.5 µM (active) and 6.65 µM (active).
With `CC1(C)C2=CCCC(C)(C)[C@]23CC[C@H]1C3`, the molecule was called inactive in [1], in assay [2], in assay [3], in assay [4], in [5] and in [6]. Also, the result in assay [7] and in [9] was inactive.
In the case of `CCCCCCCC(=O)OCC(O)CO` (centres undefined), the call in assay [1], in [2], in assay [3], in assay [4], in assay [5] and in assay [6] was inactive. The outcome in [7], in [8] and in [9] was inactive.
Turning to `O=C(c1ccccc1)C(O)c1ccccc1` (centres undefined), in [1], the molecule was called inactive.
For `O=C(O)CCCCCCCCC(=O)O`, the call in [1], in [2], in assay [3], in assay [4], in [5] and in assay [6] was inactive. The outcome in assay [7], in assay [8] and in assay [9] was inactive.
In the case of `C=C1CC[C@H](O)C/C1=C/C=C1\CCC[C@]2(C)[C@@H]([C@H](C)/C=C/[C@H](C)C(C)C)CC[C@@H]12`, the molecule was classed as inactive in assay [1], in assay [2], in [3], in assay [5], in assay [6] and in assay [8]. In assay [9], the outcome was inactive. Also, the concentration at half-maximal activity (AC50) in assay [2] was 71.1 µM (active); in assay [3], 76.4 µM (active) and 45.8 µM (active); in assay [4], 61.1 µM (active) and 45.8 µM (active) and 42.2 µM (active); in assay [6], 45.8 µM (active); in assay [8], 79.6 µM (active).
For the molecule `COC(=O)C=C(C)CCC=C(C)C`, the molecule was classed as inactive in assay [1], in [2], in assay [3], in [4], in [5] and in [6].
Take `COCCOC(=O)c1ccccc1C(=O)OCCOC`: the outcome in [1], in assay [2], in [3], in assay [4], in [5] and in assay [6] was inactive. Besides, the result in assay [7], in assay [8] and in [9] was inactive.
For `ClC(c1ccccc1)(c1ccccc1)c1ccccc1`, the outcome in assay [1] was inactive.
With `CC1(C)O[C@@H]2C[C@H]3[C@@H]4CCC5=CC(=O)C=C[C@]5(C)[C@@]4(F)[C@@H](O)C[C@]3(C)[C@]2(C(=O)CO)O1`, the molecule was called inactive in assay [1], in assay [2], in assay [3], in [4], in [5] and in [6]. For the same molecule, the outcome in assay [7], in [8] and in assay [9] was inactive.
Take `CC/C=C\CC/C=C/CO`: the molecule was classed as inactive in assay [1].
On to `N[C@@H](Cc1cc(I)c(Oc2cc(I)c(O)c(I)c2)c(I)c1)C(=O)O`, for which the molecule was called inactive in assay [1], in [2], in [3], in assay [4], in [5] and in assay [6]. Also, the result in assay [8] and in assay [9] was inactive. For the same molecule, the figures for the half-maximal activity concentration (AC50) in assay [3], in assay [6] and in assay [9] were 43.6 µM (active), 37 µM (active) and 39.8 µM (active), respectively.
`C=C(C)C(=O)OCC(CC)(COC(=O)C(=C)C)COC(=O)C(=C)C`: the molecule was classed as inactive in assay [1], in assay [2], in assay [3], in assay [4], in assay [5] and in assay [6]. Moreover, the result in assay [7] was inactive.
For `CC(=O)Nc1ccc(C(=O)CCl)cc1`, the outcome in [1], in assay [2], in assay [3], in [4], in [7] and in assay [9] was inactive. For the same molecule, the results for the AC50 in [3], in [7] and in assay [9] were 76.7 µM (active), 20.9 µM (active) and 79.4 µM (active), respectively.
Consider `COC(=O)c1ccc(OC)cc1`, for which the result in [1], in [2], in assay [3], in [4], in assay [5] and in assay [6] was inactive. Also, the outcome in assay [7] and in [9] was inactive.
